High-throughput results as filed in PubChem BioAssay.
Rows were chosen to be rich in hits. Some 1.1% of all compounds tested hit in one or more screens of this group.
S1P4 antag = blocks the human S1P4 receptor; 220,000 compounds, 0.26% hits; S1P4-expressing cells, antagonist mode, reporter read-out; O95977; inhibition, % at 4.98 µM; in the data active means inhibition above about 29%;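 further: 0% = wells stimulated with agonist and 100% = vehicle wells without agonist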
UBC9 SUMO inh = blocks human SUMOylation mediated by UBC9; P63279; HTRF SUMOylation assay, SAE1/SAE2 + UBC9, in vitro; inhibition, % at 35 µM; 290,000 compounds, 0.36% hits; AID 2006; in the data active means inhibition above about 50%, passing the limit was not always enough
DTT redox prof = compounds producing H2O2 with reducing agent – biochemical, NIH compound library profiling, artefact control for MLSCN library redox annotation, primary screen; DTT-dependent redox cycling H2O2, phenol red/HRP absorbance; 100% = 100 µM peroxide control, 0% = buffer; activation, % at 10 µM; AID 878; 200,000 compounds, 0.03% hits;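 active means activation of at least 50% relative to the plate's high and low controls in the primary single-dose screen; inactive means activation below 50%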;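 further: compound incubated with DTT at 0.8 mM final as the reducing agent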
S1P3 antag = antagonists of human S1P3 receptor; CHO S1P3 NFAT-BLA reporter, FRET fluorescence, antagonist mode; inhibition, % at 4.98 µM; 170,000 compounds, 0.27% hits; AID 485;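 active means inhibition above the plate cutoff, the mean inhibition of test wells on that plate plus 3 SD, cut at about 28% in these data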;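 further: cells challenged with S1P at its EC80 of 0.8 µM; blue over green emission ratio from cleaved BLA substrate after 4 h stimulation; 0% = S1P-stimulated wells and 100% = unstimulated DMSO-only wells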
p97 ATPase inh = inhibitors of human p97 ATPase. inhibition, % at 8 µM. P55072. recombinant p97 ATPase, Kinase-Glo ATP luminescence, 3 h. 220,000 compounds, 0.42% hits; in the data active means inhibition above about 15%;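 further: 0% = DMSO vehicle and 100% = wells lacking enzyme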
Target sequence (P55072 whole entry, looked up): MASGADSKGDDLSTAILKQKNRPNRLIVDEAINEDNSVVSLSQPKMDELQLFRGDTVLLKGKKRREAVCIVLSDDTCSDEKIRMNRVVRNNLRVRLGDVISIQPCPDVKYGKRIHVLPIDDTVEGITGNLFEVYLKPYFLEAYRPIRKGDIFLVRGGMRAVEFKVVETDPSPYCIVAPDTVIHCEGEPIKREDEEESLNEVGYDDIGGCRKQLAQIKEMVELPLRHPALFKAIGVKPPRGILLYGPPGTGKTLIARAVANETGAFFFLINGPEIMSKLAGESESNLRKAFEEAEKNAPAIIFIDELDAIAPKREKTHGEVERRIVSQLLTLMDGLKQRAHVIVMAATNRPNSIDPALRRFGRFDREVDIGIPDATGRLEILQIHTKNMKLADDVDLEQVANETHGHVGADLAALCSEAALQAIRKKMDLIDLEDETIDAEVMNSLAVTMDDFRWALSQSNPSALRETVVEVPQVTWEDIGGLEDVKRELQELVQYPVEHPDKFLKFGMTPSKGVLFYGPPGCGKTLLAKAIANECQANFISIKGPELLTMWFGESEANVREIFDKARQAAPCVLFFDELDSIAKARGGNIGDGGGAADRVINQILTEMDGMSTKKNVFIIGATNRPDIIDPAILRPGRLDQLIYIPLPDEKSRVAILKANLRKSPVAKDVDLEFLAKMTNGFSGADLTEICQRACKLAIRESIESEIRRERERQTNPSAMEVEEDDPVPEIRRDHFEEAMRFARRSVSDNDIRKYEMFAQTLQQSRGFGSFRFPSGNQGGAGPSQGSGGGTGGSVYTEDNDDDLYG
S1P4 agonist = activates the human S1P4 receptor; O95977; S1P4-expressing cell line, agonist reporter assay; activation, % at 4.98 µM; 220,000 compounds, 0.35% hits; AID 1509; in the data active means activation above about 11%;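 further: 0% = DMSO vehicle and 100% = reference agonist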
S1P4 antag conf = human S1P4 antagonism, confirmation. inhibition, % at 4.98 µM. AID 1524. shares compounds with S1P4 antag. 520 compounds, 71% hits. S1P4-expressing cell line, antagonist mode, reporter read-out; in the data active means inhibition above about 30%
S1P1 antagonist = counter-screen for S1P4 antagonists: antagonists of human S1P1 | inhibition, % at 4.98 µM | shares compounds with S1P4 antag | cell-based S1P1 antagonist counterscreen, inhibition | 520 compounds, 37% hits; in the data active means inhibition above about 40%;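 further: receptor stimulated with S1P near its EC80; 0% = agonist stimulated wells and 100% = vehicle only wells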
Active calls of the source: *; · = no result shown.

SMILES | S1P4 antag | UBC9 SUMO inh | DTT redox prof | S1P3 antag | p97 ATPase inh | S1P4 agonist | S1P4 antag conf | S1P1 antagonist
C=CCn1c(Sc2ncc([N+](=O)[O-])s2)n[nH]c1=O | 69* | -5 | · | 2 | -4 | 4 | 111* | 51*
Cc1ccc2c(C)c(C(=O)Nc3c(C)n(C)n(-c4ccccc4)c3=O)oc2c1C | 29* | 16 | 0 | -6 | 2 | -1 | 61* | 30
O=C(Cn1ncc2c1-c1ccccc1OC2)N1CCN(Cc2ccc3c(c2)OCO3)CC1 | -13 | 6 | -4 | 12 | 0 | -2 | · | ·
CN1c2ccccc2Oc2nnc(N3CCN(Cc4ccccc4)CC3)cc21 | 33* | 27 | 1 | -10 | -5 | 2 | 25 | 15
COc1cccc(COc2ccccc2C2Nc3ccc(Br)cc3C(=O)N2NC(=O)c2ccncc2)c1 (configuration not stated) | 3 | -19 | -4 | · | 2 | -1 | · | ·
CCC(=O)Nc1ccc(C(=O)Cn2ncc(Cl)c(Cl)c2=O)cc1 | 75* | 31 | · | 6 | 10 | -2 | 106* | 48*
Cc1cc(C)c2cc(C(=O)Nc3ccccc3)[nH]c2c1 | -7 | -8 | · | 5 | 14 | 2 | · | ·
O=C(NCc1cccnc1)/C(=C\c1ccc(-c2ccc(Br)cc2)o1)S(=O)(=O)c1ccccc1 | 52* | -42 | 0 | 22 | 2 | 1 | 106* | 64*
Cc1ccc(-c2nc(NC(=O)c3nn(C)cc3[N+](=O)[O-])sc2C)cc1C | 87* | 20 | -2 | · | -3 | 1 | 115* | -29
COCCN=C1Sc2nc3c(C)cccc3cc2CN1Cc1ccco1 | 51* | 34 | 2 | · | 2 | -1 | 24 | 8
CCN(CC)CCOC(=O)c1ccc(N/C=C(/C#N)c2nc(-c3ccc(OC)cc3)cs2)cc1 | -4 | 20 | · | -1 | -3 | 0 | · | ·
Cc1cc(NC(=O)CCC(=O)N(CC(=O)NC2CCCC2)Cc2ccc3c(c2)OCO3)no1 | -17 | 6 | -1 | -7 | -5 | 0 | · | ·
CCn1c(=O)c(=O)[nH]c2cc(C(=O)N3CCN(Cc4ccc5c(c4)OCO5)CC3)ccc21 | 0 | 14 | -2 | 2 | 2 | -1 | · | ·
COc1cc2c3nnc(-c4ccc(F)cc4)c-3cn(Cc3ccccc3)c2cc1OC | 41* | 15 | -1 | · | 6 | -2 | 85* | 120*
CCOC(=O)COc1ccc2ccccc2c1/C=C/[N+](=O)[O-] | 49* | 11 | 0 | 9 | 9 | -1 | 120* | 155*
COc1ccccc1-c1cc(C(F)(F)F)nc(S(C)(=O)=O)n1 | 68* | 9 | 0 | · | -7 | -2 | 86* | 6
CC(C(=O)NCc1ccccc1Cl)N1C(=O)c2ccccc2C1=O (configuration not stated) | · | 14 | · | · | · | · | · | ·
c1ccc(-c2nnc(CN3CCN(C(c4ccccc4)c4ccccc4)CC3)o2)cc1 | 68* | 3 | -1 | -21 | -2 | 0 | 28 | 32
O=C(CCn1cnc2ccccc21)N/N=C/C=C/c1ccccc1 | 30* | 17 | · | 2 | 3 | 0 | -7 | 0
COc1ccc(NC(=O)/C(Cl)=C(/Cl)S(=O)(=O)Cc2ccc(C)cc2)cn1 | 60* | 0 | 0 | · | 12 | 2 | 116* | 89*
Cc1ccc(CNC(=O)c2sc3nc4c(c(C(F)(F)F)c3c2N)CCC4)cc1 | 4 | 2 | -1 | · | -4 | 1 | · | ·
CC(C(=O)NCCSCc1cccc(Cl)c1)N(c1ccccc1)S(C)(=O)=O (configuration not stated) | · | 2 | · | · | · | · | · | ·
CCN(CC)c1ccc(/C=c2\sc3nc4ccccc4n3c2=O)c(O)c1 | 37* | -53 | -1 | 15 | 10 | 6 | 22 | -25
CC[n+]1c(/C=C2\Sc3ccccc3N2C)ccc2cccc(C)c21 | -19 | -14 | -1 | 25 | 0 | -1 | · | ·
CN(CCC#N)C(=O)COC(=O)c1ccccc1C(=O)c1ccc(Cl)c([N+](=O)[O-])c1 | 55* | -5 | 0 | -6 | 1 | -2 | 112* | 53*
SMILES | S1P4 antag | UBC9 SUMO inh | DTT redox prof | S1P3 antag | p97 ATPase inh | S1P4 agonist | S1P4 antag conf | S1P1 antagonist
O=S(=O)(c1ccc(Br)c2nsnc12)N1CCOCC1 | 79* | 6 | 0 | 19 | 8 | 1 | 39* | 36
CCC(Sc1nncn1C)C(=O)Nc1nnc(-c2ccccc2Cl)s1 (configuration not stated) | 33* | 12 | 0 | -20 | -1 | -1 | 28 | 5
NC(=S)N/N=C/c1coc2ccc(Br)cc2c1=O | 8 | 13 | · | -8 | 4 | 0 | · | ·
C/C(=N\NC(=O)c1ccc(NS(=O)(=O)c2cccs2)cc1)c1ccccc1 | -16 | 14 | 0 | -9 | 7 | -1 | · | ·
Cc1oc2cc(O)ccc2c(=O)c1Oc1ccc(F)cc1 | · | 34 | · | · | · | · | · | ·
Cc1nn(CC(=O)NCCc2cccs2)c(=O)c2cc3ccccc3n12 | · | 13 | · | · | · | · | · | ·
CCN(CC)S(=O)(=O)c1cc(NC(=O)Cn2ncc(Cl)c(Cl)c2=O)ccc1C | 60* | 66* | · | -13 | 4 | -1 | 72* | 46*
